Compounds without any hit were thinned out: in the full panel of roughly 83,000, 20% have a hit.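 A percent growth of 40 corresponds to 60% growth inhibition; 0 means no net growth; -100 means all cells died. Active threshold: below 10.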 Active and inactive are the calls of the source.
Experiments:
Test in all cases: NCI-60 one-dose screen, 48 h (100 = growth as untreated, 0 = no growth, -100 = all killed)
DU-145 prostate = conditions: 10 µM unless noted
K-562 leukemia = conditions: 10 µM unless noted
MALME-3M melanoma = conditions: 10 µM unless noted
RXF 393 renal = conditions: 10 µM unless noted
SF-295 CNS = conditions: 10 µM unless noted
UACC-257 melanoma = conditions: 10 µM unless noted
M14 melanoma = conditions: 10 µM unless noted
SK-MEL-5 melanoma = conditions: 10 µM unless noted
LOX IMVI melanoma = conditions: 10 µM unless noted
SK-MEL-2 melanoma = conditions: 10 µM unless noted
A498 renal = conditions: 10 µM unless noted
HL-60(TB) leukemia = conditions: 10 µM unless noted
CCRF-CEM leukemia = conditions: 10 µM unless noted
SR leukemia = conditions: 10 µM
OVCAR-4 ovarian = conditions: 10 µM unless noted
IGROV1 ovarian = conditions: 10 µM
OVCAR-3 ovarian = conditions: 10 µM unless noted
BT-549 breast = conditions: 10 µM
HCC-2998 colon = conditions: 10 µM unless noted
UACC-62 melanoma = conditions: 10 µM unless noted

Measured: growth

ClCCN(CCCl)c1ccc(C=NCCc2c[nH]c3ccccc23)cc1
active: A498 renal 1.98%
inactive: DU-145 prostate 56.2% | K-562 leukemia 82.4% | MALME-3M melanoma 76.7% | RXF 393 renal 56.1% | SF-295 CNS 35.6% | UACC-257 melanoma 99.9% | M14 melanoma 91.6% | SK-MEL-5 melanoma 75.8% | LOX IMVI melanoma 74.7% | SK-MEL-2 melanoma 125% | HL-60(TB) leukemia 91% | CCRF-CEM leukemia 54.1% | SR leukemia 31.9% | OVCAR-4 ovarian 92.9% | IGROV1 ovarian 84.2% | OVCAR-3 ovarian 93.3% | BT-549 breast 81.9% | HCC-2998 colon 91.8%

CNC(=O)Oc1cccc(N(C)C)c1
inactive: DU-145 prostate 110% | K-562 leukemia 102% | MALME-3M melanoma 101% | RXF 393 renal 103% | SF-295 CNS 99.8% | UACC-257 melanoma 93.5% | M14 melanoma 107% | SK-MEL-5 melanoma 99.2% | UACC-62 melanoma 100% | LOX IMVI melanoma 96.9% | SK-MEL-2 melanoma 83.4% | A498 renal 104% | HL-60(TB) leukemia 103% | SR leukemia 103% | OVCAR-4 ovarian 106% | IGROV1 ovarian 108% | OVCAR-3 ovarian 110% | BT-549 breast 94.1% | HCC-2998 colon 111%

COc1ccc(C2=NN(c3ccccc3)C(c3sc(N(CCCl)CCCl)nc3Cl)C2)cc1 (stereo not drawn)
inactive: DU-145 prostate 106% | K-562 leukemia 64.1% | MALME-3M melanoma 99.3% | RXF 393 renal 110% | SF-295 CNS 93.2% | UACC-257 melanoma 89.7% | M14 melanoma 93.6% | SK-MEL-5 melanoma 83.7% | UACC-62 melanoma 65.1% | LOX IMVI melanoma 89.8% | SK-MEL-2 melanoma 91.3% | A498 renal 122% | HL-60(TB) leukemia 99.8% | CCRF-CEM leukemia 86.1% | SR leukemia 86.1% | OVCAR-4 ovarian 91.9% | IGROV1 ovarian 121% | OVCAR-3 ovarian 93.3% | BT-549 breast 108% | HCC-2998 colon 107%

Reference: PubChem BioAssay (NCI)
